# From the supplement of paper PMC10849652
# Targets with a hit are over-represented here; the source holds about 7,900 in all. About 0.6% of all pairs of compound and target were hits. A number with no mark means an inactive call.
# Assays:
# Assay in all cases: log2 fold change, soluble protein after heating vs DMSO (PISA); higher = thermal stabilisation; K562 cells, 10 uM, 30 min; active = over 0.2 and 3.5 SD of the protein, either way, in both replicates (recomputed)
# [1] = compound: CN1CCN(CCOc2cc(OC3CCOCC3)c3c(Nc4c(Cl)ccc5c4OCO5)ncnc3c2)CC1 [saracatinib]
# How it was run: (§1)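 K562 cells at 2×10^6 cells/mL were treated with 10 μM compound for 30 min. Aliquots were heated for 3 min across 48°C-58°C, pooled, and extracted in PBS with 0.5% NP-40 at 4°C; soluble protein was the supernatant after 21,000xg for 90 min. Soluble protein was quantified by TMTpro 16plex LC-MS/MS with channel sums equalised, and reported as log2 fold change in thermal stability against DMSO controls, with values from duplicates.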
# [2] = compound: CN1CCN(c2nc(C3=C(c4c[nH]c5ccccc45)C(=O)NC3=O)c3ccccc3n2)CC1 [sotrastaurin]
# How it was run: as §1
# [3] = compound: CN1CC[C@H](c2c(O)cc(O)c3c(=O)cc(-c4ccccc4Cl)oc23)[C@H](O)C1 [alvocidib]
# How it was run: as §1
# [4] = compound: CN1CCc2c(c3ccccc3n2Cc2ccc(C(=O)NO)cc2)C1 [Tubastatin A]
# How it was run: as §1
# [5] = compound: CNC(=O)C1=CC=CC=C1NC2=NC(=NC=C2Cl)NC3=C(C=C(C=C3)N4CCOCC4)OC
# How it was run: as §1
# [6] = compound: CNC(=O)c1ccc(Nc2ncc(C(F)(F)F)c(NCc3nccnc3N(C)S(C)(=O)=O)n2)cc1 [defactinib]
# How it was run: as §1
# [7] = compound: CNCc1ccc(-c2[nH]c3cc(F)cc4c3c2CCNC4=O)cc1 [rucaparib]
# How it was run: as §1
# [8] = compound: CNc1nc(-c2ccc3c(N)n[nH]c3c2)cc(N2C[C@@H](C(=O)NC3CCCCC3)CC[C@H]2C)n1
# How it was run: as §1
# [9] = compound: COC(=O)N[C@@H](C)CNc1nccc(-c2cn(C(C)C)nc2-c2cc(Cl)cc(NS(C)(=O)=O)c2F)n1 [encorafenib]
# How it was run: as §1
# [10] = compound: COC(=O)[C@H](CCSC)NC(=O)C1=C(C=C(C=C1)NC[C@H](CS)N)C2=CC=CC=C2
# How it was run: as §1
# [11] = compound: COC1=CC=C(C=C1)CN2C=CC3=C2C=C(C=C3)C(=O)NO
# How it was run: as §1
# [12] = compound: CON(C)C(=O)N1N=C(c2cc(F)ccc2F)S[C@@]1(CCCN)c1ccccc1 [filanesib]
# How it was run: as §1
# [13] = compound: CO[C@H]1C[C@@H]2CC[C@@H](C)[C@@](O)(O2)C(=O)C(=O)N2CCCC[C@H]2C(=O)O[C@H]([C@H](C)C[C@@H]2CC[C@H](n3cnnn3)[C@H](OC)C2)CC(=O)[C@H](C)/C=C(\C)[C@@H](O)[C@@H](OC)C(=O)[C@H](C)C[C@H](C)/C=C/C=C/C=C/1C [zotarolimus]
# How it was run: as §1
# [14] = compound: COc1cc(C(=O)O)ccc1NC(=O)[C@@H]1N[C@@H](CC(C)(C)C)[C@](C#N)(c2ccc(Cl)cc2F)[C@H]1c1cccc(Cl)c1F [idasanutlin]
# How it was run: as §1
# [15] = compound: COc1cc(Nc2ncc3c(n2)-c2ccc(Cl)cc2C(c2c(F)cccc2OC)=NC3)ccc1C(=O)O [alisertib]
# How it was run: as §1
# [16] = compound: COc1cc2nc(-c3cc(F)ccc3O)nc(N[C@@H]3CNC[C@H]3C(C)(C)O)c2cc1OC
# How it was run: as §1
# [17] = compound: COc1cc2ncnc(Nc3ccc(F)c(Cl)c3)c2cc1OCCCN1CCOCC1 [gefitinib]
# How it was run: as §1
# [18] = compound: COc1cccc2cc(-c3nc([C@H]4CC[C@H](C(=O)O)CC4)n4ncnc(N)c34)[nH]c12
# How it was run: as §1
# [19] = compound: CS(=O)(=O)CCNCc1ccc(-c2ccc3ncnc(Nc4ccc(OCc5cccc(F)c5)c(Cl)c4)c3c2)o1 [lapatinib]
# How it was run: as §1
# [20] = compound: CS(=O)(=O)N1CCN(Cc2cc3nc(-c4cccc5[nH]ncc45)nc(N4CCOCC4)c3s2)CC1 [pictilisib]
# How it was run: as §1
# UniProt P35219, sequence (P35219 whole entry, looked up): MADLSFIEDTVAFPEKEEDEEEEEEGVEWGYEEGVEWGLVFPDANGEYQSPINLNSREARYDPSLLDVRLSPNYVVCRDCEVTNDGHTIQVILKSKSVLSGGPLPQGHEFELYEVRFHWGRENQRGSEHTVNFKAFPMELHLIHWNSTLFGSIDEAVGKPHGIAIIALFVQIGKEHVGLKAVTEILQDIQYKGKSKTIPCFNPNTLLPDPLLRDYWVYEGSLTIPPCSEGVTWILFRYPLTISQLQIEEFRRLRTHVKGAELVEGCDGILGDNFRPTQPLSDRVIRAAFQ
# UniProt Q14677, sequence (Q14677 whole entry, looked up): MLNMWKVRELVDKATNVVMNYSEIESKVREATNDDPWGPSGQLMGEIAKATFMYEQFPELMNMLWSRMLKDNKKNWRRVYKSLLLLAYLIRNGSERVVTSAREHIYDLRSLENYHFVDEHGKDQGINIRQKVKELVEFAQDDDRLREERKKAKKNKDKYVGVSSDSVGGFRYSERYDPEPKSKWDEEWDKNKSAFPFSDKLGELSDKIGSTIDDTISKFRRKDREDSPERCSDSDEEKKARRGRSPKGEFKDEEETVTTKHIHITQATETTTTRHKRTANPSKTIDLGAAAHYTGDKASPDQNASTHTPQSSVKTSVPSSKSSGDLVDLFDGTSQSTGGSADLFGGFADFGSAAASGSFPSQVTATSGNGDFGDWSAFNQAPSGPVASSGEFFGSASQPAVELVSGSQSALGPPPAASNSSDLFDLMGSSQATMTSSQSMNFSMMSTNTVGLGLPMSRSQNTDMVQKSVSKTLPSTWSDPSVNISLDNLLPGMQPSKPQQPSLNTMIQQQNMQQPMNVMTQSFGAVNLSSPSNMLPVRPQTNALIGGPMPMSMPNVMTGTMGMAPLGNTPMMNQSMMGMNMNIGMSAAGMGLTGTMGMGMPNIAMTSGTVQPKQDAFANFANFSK
# UniProt P55060, sequence (P55060 whole entry, looked up): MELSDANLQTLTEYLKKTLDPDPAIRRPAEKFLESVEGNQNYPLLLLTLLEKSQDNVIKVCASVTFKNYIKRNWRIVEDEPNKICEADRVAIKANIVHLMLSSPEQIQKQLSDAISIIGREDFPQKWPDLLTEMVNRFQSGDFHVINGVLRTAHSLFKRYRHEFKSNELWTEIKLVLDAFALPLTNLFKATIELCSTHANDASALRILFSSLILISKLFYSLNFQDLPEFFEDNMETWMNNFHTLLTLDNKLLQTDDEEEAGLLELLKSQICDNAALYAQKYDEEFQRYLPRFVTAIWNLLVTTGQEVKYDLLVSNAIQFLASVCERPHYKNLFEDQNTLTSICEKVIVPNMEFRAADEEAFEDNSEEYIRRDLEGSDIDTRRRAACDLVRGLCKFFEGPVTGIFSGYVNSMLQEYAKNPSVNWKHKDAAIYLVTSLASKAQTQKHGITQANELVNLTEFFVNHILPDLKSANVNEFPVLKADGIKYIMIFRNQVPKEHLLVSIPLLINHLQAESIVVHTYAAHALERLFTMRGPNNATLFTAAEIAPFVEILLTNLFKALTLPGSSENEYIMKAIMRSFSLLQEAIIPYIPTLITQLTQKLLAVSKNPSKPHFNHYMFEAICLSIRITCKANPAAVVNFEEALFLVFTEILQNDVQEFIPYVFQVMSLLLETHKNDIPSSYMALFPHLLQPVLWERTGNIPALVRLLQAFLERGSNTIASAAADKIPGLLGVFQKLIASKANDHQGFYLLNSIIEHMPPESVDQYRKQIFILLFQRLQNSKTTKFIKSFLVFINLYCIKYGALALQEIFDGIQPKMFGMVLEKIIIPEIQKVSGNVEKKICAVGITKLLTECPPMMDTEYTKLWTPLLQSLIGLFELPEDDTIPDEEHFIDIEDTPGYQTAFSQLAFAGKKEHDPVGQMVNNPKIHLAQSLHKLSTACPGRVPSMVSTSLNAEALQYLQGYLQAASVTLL
# UniProt P06493, sequence (P06493 whole entry, looked up): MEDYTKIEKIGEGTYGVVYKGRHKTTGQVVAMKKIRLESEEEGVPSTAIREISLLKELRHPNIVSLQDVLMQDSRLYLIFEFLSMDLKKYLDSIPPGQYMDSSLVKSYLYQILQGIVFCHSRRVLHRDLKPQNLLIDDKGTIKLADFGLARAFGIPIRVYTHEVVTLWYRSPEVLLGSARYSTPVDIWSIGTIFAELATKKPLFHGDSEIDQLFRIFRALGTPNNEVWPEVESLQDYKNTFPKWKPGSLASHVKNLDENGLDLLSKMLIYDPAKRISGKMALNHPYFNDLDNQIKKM
# UniProt Q9P031, sequence (Q9P031 whole entry, looked up): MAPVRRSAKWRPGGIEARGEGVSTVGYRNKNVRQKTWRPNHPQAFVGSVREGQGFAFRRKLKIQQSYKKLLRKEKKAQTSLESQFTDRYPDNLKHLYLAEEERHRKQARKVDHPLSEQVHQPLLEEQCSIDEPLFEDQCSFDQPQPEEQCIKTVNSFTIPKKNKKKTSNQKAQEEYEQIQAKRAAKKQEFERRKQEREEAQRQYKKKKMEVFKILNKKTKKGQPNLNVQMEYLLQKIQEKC
# UniProt Q8IX12, sequence (Q8IX12 whole entry, looked up): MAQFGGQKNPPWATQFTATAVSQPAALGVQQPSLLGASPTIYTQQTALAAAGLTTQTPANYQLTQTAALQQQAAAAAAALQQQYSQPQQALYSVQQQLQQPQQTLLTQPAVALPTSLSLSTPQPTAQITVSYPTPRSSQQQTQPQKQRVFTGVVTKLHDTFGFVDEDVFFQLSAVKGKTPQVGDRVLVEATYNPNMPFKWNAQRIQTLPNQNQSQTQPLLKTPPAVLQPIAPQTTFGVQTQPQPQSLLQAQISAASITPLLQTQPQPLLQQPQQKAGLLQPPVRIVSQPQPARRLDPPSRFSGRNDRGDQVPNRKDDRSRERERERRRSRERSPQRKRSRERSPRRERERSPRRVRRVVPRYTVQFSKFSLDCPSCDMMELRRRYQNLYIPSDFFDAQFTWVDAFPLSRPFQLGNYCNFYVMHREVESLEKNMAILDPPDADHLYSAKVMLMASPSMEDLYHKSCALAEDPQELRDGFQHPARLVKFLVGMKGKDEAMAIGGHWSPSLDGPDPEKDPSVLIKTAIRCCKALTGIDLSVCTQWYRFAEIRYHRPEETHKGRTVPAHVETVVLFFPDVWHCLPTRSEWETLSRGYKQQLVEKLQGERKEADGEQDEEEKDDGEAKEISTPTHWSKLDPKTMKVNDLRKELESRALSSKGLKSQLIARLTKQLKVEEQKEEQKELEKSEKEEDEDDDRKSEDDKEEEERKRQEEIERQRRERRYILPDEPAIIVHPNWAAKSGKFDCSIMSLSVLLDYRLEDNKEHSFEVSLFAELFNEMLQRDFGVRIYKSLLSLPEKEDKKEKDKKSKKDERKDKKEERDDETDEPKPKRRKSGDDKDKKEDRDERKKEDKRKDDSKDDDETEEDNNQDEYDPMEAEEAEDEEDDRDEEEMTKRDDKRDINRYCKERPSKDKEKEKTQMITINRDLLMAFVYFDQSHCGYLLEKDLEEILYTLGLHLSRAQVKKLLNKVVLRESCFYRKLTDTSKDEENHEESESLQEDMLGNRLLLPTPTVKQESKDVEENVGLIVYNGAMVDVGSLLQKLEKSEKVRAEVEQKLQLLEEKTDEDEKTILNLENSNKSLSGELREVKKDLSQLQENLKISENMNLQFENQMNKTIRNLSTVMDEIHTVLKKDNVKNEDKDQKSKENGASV
# UniProt Q9HAW4, sequence (Q9HAW4 whole entry, looked up): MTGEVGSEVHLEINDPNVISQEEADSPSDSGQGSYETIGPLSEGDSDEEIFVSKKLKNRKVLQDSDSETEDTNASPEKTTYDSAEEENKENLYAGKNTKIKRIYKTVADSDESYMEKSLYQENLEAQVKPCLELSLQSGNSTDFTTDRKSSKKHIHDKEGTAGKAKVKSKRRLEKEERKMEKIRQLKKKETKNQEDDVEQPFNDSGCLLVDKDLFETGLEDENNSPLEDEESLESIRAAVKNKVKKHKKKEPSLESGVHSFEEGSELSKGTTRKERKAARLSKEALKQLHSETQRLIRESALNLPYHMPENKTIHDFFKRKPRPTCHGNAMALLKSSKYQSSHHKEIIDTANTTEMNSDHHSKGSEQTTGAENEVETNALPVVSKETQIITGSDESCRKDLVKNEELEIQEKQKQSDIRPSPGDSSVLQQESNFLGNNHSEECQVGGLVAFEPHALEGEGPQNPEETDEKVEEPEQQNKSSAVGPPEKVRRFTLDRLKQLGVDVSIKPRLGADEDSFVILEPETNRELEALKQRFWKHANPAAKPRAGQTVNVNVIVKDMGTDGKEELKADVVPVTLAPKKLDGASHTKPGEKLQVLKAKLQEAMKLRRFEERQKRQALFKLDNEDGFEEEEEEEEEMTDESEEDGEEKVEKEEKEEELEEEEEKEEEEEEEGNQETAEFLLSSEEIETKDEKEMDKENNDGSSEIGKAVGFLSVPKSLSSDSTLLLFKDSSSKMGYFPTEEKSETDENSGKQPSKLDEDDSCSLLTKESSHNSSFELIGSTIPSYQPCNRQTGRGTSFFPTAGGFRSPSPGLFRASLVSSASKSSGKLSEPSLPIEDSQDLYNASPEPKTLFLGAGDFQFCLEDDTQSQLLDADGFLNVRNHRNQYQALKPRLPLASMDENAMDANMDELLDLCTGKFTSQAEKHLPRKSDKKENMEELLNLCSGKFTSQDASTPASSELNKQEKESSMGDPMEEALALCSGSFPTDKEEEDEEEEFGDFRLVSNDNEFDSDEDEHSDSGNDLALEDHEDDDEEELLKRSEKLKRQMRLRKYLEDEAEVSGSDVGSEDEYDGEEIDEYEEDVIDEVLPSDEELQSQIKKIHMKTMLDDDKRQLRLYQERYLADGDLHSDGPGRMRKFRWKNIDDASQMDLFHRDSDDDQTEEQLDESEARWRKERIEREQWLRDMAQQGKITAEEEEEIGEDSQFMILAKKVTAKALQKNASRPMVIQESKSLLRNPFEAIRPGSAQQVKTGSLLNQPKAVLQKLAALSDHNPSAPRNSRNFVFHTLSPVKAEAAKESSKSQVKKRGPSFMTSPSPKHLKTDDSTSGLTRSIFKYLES
Target,log2 fold change [1],log2 fold change [2],log2 fold change [3],log2 fold change [4],log2 fold change [5],log2 fold change [6],log2 fold change [7],log2 fold change [8],log2 fold change [9],log2 fold change [10],log2 fold change [11],log2 fold change [12],log2 fold change [13],log2 fold change [14],log2 fold change [15],log2 fold change [16],log2 fold change [17],log2 fold change [18],log2 fold change [19],log2 fold change [20]
CLSPN (UniProt Q9HAW4),0.076,0.002,-0.102,0.039,0.053,-0.183,-0.11,-0.102,0.031,0.047,-0.076,0.053,-0.034,0.107,0.004,-0.111,-0.019,-0.018,0.053,–
CLCN3 isoform 2 (UniProt P51790),0.104,-0.002,-0.079,-0.06,-0.018,-0.009,-0.002,-0.015,-0.027,-0.014,0.057,-0.151,-0.031,-0.008,0.03,-0.064,-0.015,0.04,0.008,–
CHP1 (UniProt Q99653),-0.09,0.068,-0.046,0.041,0.085,-0.006,0.068,-0.219,-0.016,0.021,0.039,-0.044,0.058,-0.084,-0.144,0.129,0.026,-0.02,-0.054,0.053
CCDC59 (UniProt Q9P031),-0.222,0.023,0.267,0.127,0.007,0.309,0.029,0.05,0.026,-0.015,0.024,0.301,-0.008,0.225,-0.124,-0.013,-0.066,-0.054,-0.034,-0.234
CA8 (UniProt P35219),-0.054,-0.023,-0.127,0.084,0.118,-0.163,0.068,0.018,0.024,0.014,0.046,-0.055,0.09,-0.073,-0.112,-0.086,0.023,0.032,0.008,0.173
CCAR1 (UniProt Q8IX12),-0.038,-0.027,-0.17,-0.001,-0.039,-0.021,0.026,0.086,-0.005,-0.033,0.018,-0.105,0.011,-0.041,-0.056,-0.02,0.027,0.014,0.003,-0.072
CLINT1 isoform 3 (UniProt Q14677),0.083,0.041,0.061,-0.036,0.185,0.035,0.109,-0.06,-0.059,0.012,-0.159,0.155,-0.031,0,-0.105,0.074,0.148,-0.041,0.014,–
CAD (UniProt P27708),-0.112,0.022,0.076,-0.044,-0.211,0.097,0.132,0.052,0.052,-0.051,0.019,-0.054,-0.014,-0.03,-0.058,-0.011,-0.044,0.047,-0.031,-0.04
CEPT1 (UniProt Q9Y6K0),0.015,0.033,0.029,0.042,0.001,-0.005,-0.126,-0.056,0.052,-0.056,0.029,-0.277,-0.095,-0.142,0.009,0.022,-0.025,0.036,0.095,0.011
"CLUH, A0A494C0R8",-0.037,-0.058,-0.009,-0.088,0.09,-0.068,0.16,0.138,0.032,0.102,0.131,0.168,-0.065,0.027,0.007,-0.024,0.078,-0.227,-0.011,–
C9orf64 (UniProt Q5T6V5),-0.053,-0.124,-0.177,0.036,-0.04,-0.067,0.377 (active),-0.018,0.047,0.016,0.07,-0.091,0.038,-0.062,0.078,-0.079,-0.062,-0.022,0.043,-0.055
CDK1 (UniProt P06493),0.007,-0.045,-0.063,0.018,-0.043,-0.118,0.013,0.01,-0.01,0.003,0.04,0.024,0.007,0.02,-0.083,-0.036,0.009,0.017,0.008,-0.002
CSE1L (UniProt P55060),0.032,-0.076,-0.069,-0.033,0.016,-0.092,-0.059,-0.057,0.022,-0.013,0.024,-0.1,0.027,-0.135,-0.059,0.005,-0.018,-0.019,-0.036,-0.015
CLCN3 (UniProt P51790),0,0.021,-0.048,-0.14,0.019,0.004,-0.055,-0.057,0.021,-0.06,-0.158,-0.12,-0.099,-0.095,-0.016,0.031,0.045,0.058,-0.06,–
CSTF2 (UniProt P33240),-0.02,0.105,0.045,-0.064,-0.023,0.023,0.034,-0.092,-0.08,-0.028,-0.052,0.005,-0.009,0.013,-0.016,-0.005,-0.07,0.023,0.021,0.069
CLASP2 isoform 3 (UniProt O75122),-0.073,-0.232,-0.132,0.016,-0.041,-0.1,0.015,0.035,0.084,-0.043,0.021,0.068,0.033,-0.024,-0.021,0.055,-0.002,0.003,-0.009,–
